Assay results reported in PubChem BioAssay AID1159580 (chemical genetic matrix, 2015).
The whole screen tested about 5,500 compounds, of which about 2,000 (36%) were called active. About 18% were inconclusive and are not listed. Rule as the data show it: active = normalized growth mostly below about 0.91 (no sharp cut-off); inconclusive = no clear call, values can overlap the other calls; inactive = mostly above about 0.92. The list shows a part of the results.

Experiment: chemical genetic growth profiling, strain panel (AID 1159580);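 also: tested at 20 µM; growth read once vehicle control cultures reached saturation at 30 °C; 1 = growth at the plate median or of vehicle wells; lower values mean less growth of the strain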
Conditions: growth OD
[1] = S. cerevisiae deletion strains, locus YDL101C, strain DUN1, stronger effect = lower value
[2] = S. cerevisiae deletion strains, locus YHR030C, strain SLT2, stronger effect = lower value

Measured: normalized growth

O=C1c2ccccc2C(=O)N1CNc1cccc(Cl)c1
inactive: S. cerevisiae deletion strains, locus YAL013W, strain DEP1, stronger effect = lower value 0.983 | S. cerevisiae deletion strains, locus YBR229C, strain ROT2, stronger effect = lower value 1 | [1] 0.972 | S. cerevisiae deletion strains, locus YDR150W, strain NUM1, stronger effect = lower value 0.931 | S. cerevisiae deletion strains, locus YEL061C, strain CIN8, stronger effect = lower value 0.986 | S. cerevisiae deletion strains, locus YGR078C, strain PAC10, stronger effect = lower value 0.963 | [2] 0.959 | S. cerevisiae deletion strains, locus YHR087W, strain rtc3, stronger effect = lower value 1 | S. cerevisiae deletion strains, locus YJL187C, strain SWE1, stronger effect = lower value 1.01 | S. cerevisiae deletion strains, locus YJR043C, strain POL32, stronger effect = lower value 0.943 | S. cerevisiae deletion strains, locus YJR075W, strain HOC1, stronger effect = lower value 0.951 | S. cerevisiae deletion strains, locus YKL190W, strain CNB1, stronger effect = lower value 1.02 | S. cerevisiae deletion strains, locus YLR039C, strain RIC1, stronger effect = lower value 1.01 | S. cerevisiae deletion strains, locus YLR058C, strain SHM2 (second series), stronger effect = lower value 1 | S. cerevisiae deletion strains, locus YLR085C, strain ARP6, stronger effect = lower value 0.96 | S. cerevisiae deletion strains, locus YLR262C, strain YPT6, stronger effect = lower value 0.98 | S. cerevisiae deletion strains, locus YML094W, strain GIM5, stronger effect = lower value 0.96 | S. cerevisiae deletion strains, locus YMR219W, strain ESC1, stronger effect = lower value 1 | S. cerevisiae deletion strains, locus YMR263W, strain SAP30, stronger effect = lower value 0.984 | S. cerevisiae deletion strains, locus YNL128W, strain TEP1, stronger effect = lower value 1 | S. cerevisiae deletion strains, locus YNL153C, strain GIM3, stronger effect = lower value 0.94 | S. cerevisiae deletion strains, locus YNL298W, strain CLA4 (second series), stronger effect = lower value 0.943 | S. cerevisiae deletion strains, locus YNL322C, strain KRE1, stronger effect = lower value 1.01 | S. cerevisiae deletion strains, locus YNR030W, strain Alg12, stronger effect = lower value 0.95 | S. cerevisiae deletion strains, locus YOL006C, strain TOP1, stronger effect = lower value 0.993 | S. cerevisiae deletion strains, locus YPL055C, strain LGE1, stronger effect = lower value 0.978 | S. cerevisiae deletion strains, locus YPL241C, strain CIN2, stronger effect = lower value 0.971 | S. cerevisiae deletion strains, locus YPR135W, strain CTF4, stronger effect = lower value 0.894 | S. cerevisiae strains, strain wild type, stronger effect = lower value 1.01

Cc1cc(C)c2cc(C(=O)NCCNc3ccc(C(F)(F)F)cn3)[nH]c2c1
active: S. cerevisiae deletion strains, locus YDL214C, strain PRR2, stronger effect = lower value 0.468 | S. cerevisiae deletion strains, locus YDR477W, strain SNF1, stronger effect = lower value 0.457 | S. cerevisiae deletion strains, locus YER123W, strain YCK3, stronger effect = lower value 0.381 | S. cerevisiae deletion strains, locus YER133W, strain GLC7, stronger effect = lower value 0.487 | S. cerevisiae deletion strains, locus YFR019W, strain FAB1, stronger effect = lower value 0.322 | S. cerevisiae deletion strains, locus YGR040W, strain KSS1, stronger effect = lower value 0.501 | S. cerevisiae deletion strains, locus YGR052W, strain FMP48, stronger effect = lower value 0.249 | S. cerevisiae deletion strains, locus YGR092W, strain DBF2, stronger effect = lower value 0.225 | [2] 0.0941 | S. cerevisiae deletion strains, locus YHR079C, strain IRE1, stronger effect = lower value 0.11 | S. cerevisiae deletion strains, locus YHR082C, strain KSP1, stronger effect = lower value 0.125 | S. cerevisiae deletion strains, locus YHR205W, strain SCH9, stronger effect = lower value 0.457 | S. cerevisiae deletion strains, locus YJL095W, strain BCK1, stronger effect = lower value 0.102 | S. cerevisiae deletion strains, locus YJL157C, strain FAR1, stronger effect = lower value 0.501 | S. cerevisiae deletion strains, locus YJR066W, strain TOR1 (second series), stronger effect = lower value 0.212 | S. cerevisiae deletion strains, locus YJR066W, strain TOR1, stronger effect = lower value 0.121 | S. cerevisiae deletion strains, locus YKL048C, strain ELM1, stronger effect = lower value 0.511 | S. cerevisiae deletion strains, locus YKL067W, strain YNK1, stronger effect = lower value 0.567 | S. cerevisiae deletion strains, locus YKL203C, strain TOR2, stronger effect = lower value 0.233 | S. cerevisiae deletion strains, locus YLR113W, strain HOG1, stronger effect = lower value 0.137 | S. cerevisiae deletion strains, locus YLR133W, strain CKI1, stronger effect = lower value 0.446 | S. cerevisiae deletion strains, locus YLR403W, strain SFP1, stronger effect = lower value 0.557 | S. cerevisiae deletion strains, locus YML070W, strain DAK1, stronger effect = lower value 0.365 | S. cerevisiae deletion strains, locus YMR205C, strain PFK2 (second series), stronger effect = lower value 0.551 | S. cerevisiae deletion strains, locus YNL020C, strain ARK1, stronger effect = lower value 0.415 | S. cerevisiae deletion strains, locus YNL183C, strain NPR1, stronger effect = lower value 0.169 | S. cerevisiae deletion strains, locus YOL136C, strain PFK27, stronger effect = lower value 0.398 | S. cerevisiae deletion strains, locus YOR061W, strain CKA2, stronger effect = lower value 0.59 | S. cerevisiae deletion strains, locus YOR119C, strain RIO1, stronger effect = lower value 0.341 | S. cerevisiae deletion strains, locus YOR231W, strain MKK1, stronger effect = lower value 0.129 | S. cerevisiae deletion strains, locus YPL031C, strain PHO85, stronger effect = lower value 0.276 | S. cerevisiae deletion strains, locus YPL153C, strain RAD53, stronger effect = lower value 0.184 | S. cerevisiae deletion strains, locus YPL204W, strain HRR25, stronger effect = lower value 0.268 | S. cerevisiae deletion strains, locus YPL256C, strain CLN2, stronger effect = lower value 0.137
inactive: S. cerevisiae deletion strains, locus YAR019C, strain CDC15, stronger effect = lower value 0.983 | S. cerevisiae deletion strains, locus YBL105C, strain PKC1, stronger effect = lower value 0.971 | S. cerevisiae deletion strains, locus YBR135W, strain CKS1, stronger effect = lower value 0.983 | S. cerevisiae deletion strains, locus YBR136W, strain MEC1, stronger effect = lower value 0.981 | S. cerevisiae deletion strains, locus YBR160W, strain CDC28, stronger effect = lower value 0.97 | S. cerevisiae deletion strains, locus YDL017W, strain CDC7, stronger effect = lower value 0.98 | S. cerevisiae deletion strains, locus YDL028C, strain MPS1, stronger effect = lower value 0.98 | [1] 0.936 | S. cerevisiae deletion strains, locus YDL108W, strain KIN28, stronger effect = lower value 0.972 | S. cerevisiae deletion strains, locus YDL132W, strain cdc53, stronger effect = lower value 0.992 | S. cerevisiae deletion strains, locus YDR052C, strain DBF4, stronger effect = lower value 0.983 | S. cerevisiae deletion strains, locus YDR054C, strain cdc34, stronger effect = lower value 0.968 | S. cerevisiae deletion strains, locus YDR226W, strain ADK1, stronger effect = lower value 0.983 | S. cerevisiae deletion strains, locus YFL009W, strain cdc4, stronger effect = lower value 0.991 | S. cerevisiae deletion strains, locus YFL029C, strain CAK1, stronger effect = lower value 0.985 | S. cerevisiae deletion strains, locus YFR003C, strain YPI1, stronger effect = lower value 0.976 | S. cerevisiae deletion strains, locus YFR028C, strain CDC14, stronger effect = lower value 0.976 | S. cerevisiae deletion strains, locus YIL147C, strain SLN1, stronger effect = lower value 0.984 | S. cerevisiae deletion strains, locus YJL128C, strain PBS2, stronger effect = lower value 0.961 | S. cerevisiae deletion strains, locus YJR016C, strain ILV3, stronger effect = lower value 0.985 | S. cerevisiae deletion strains, locus YKL193C, strain SDS22, stronger effect = lower value 0.989 | S. cerevisiae deletion strains, locus YMR001C, strain CDC5, stronger effect = lower value 0.986 | S. cerevisiae deletion strains, locus YMR277W, strain FCP1, stronger effect = lower value 0.992 | S. cerevisiae deletion strains, locus YNL006W, strain LST8, stronger effect = lower value 0.986 | S. cerevisiae deletion strains, locus YNL161W, strain CBK1, stronger effect = lower value 0.986 | S. cerevisiae deletion strains, locus YNL207W, strain RIO2, stronger effect = lower value 0.955 | S. cerevisiae deletion strains, locus YNL222W, strain SSU72, stronger effect = lower value 0.974 | S. cerevisiae deletion strains, locus YNL307C, strain MCK1 (second series), stronger effect = lower value 0.644 | S. cerevisiae deletion strains, locus YOL078W, strain AVO1, stronger effect = lower value 0.985 | S. cerevisiae deletion strains, locus YOR329C, strain SCD5, stronger effect = lower value 0.984 | S. cerevisiae deletion strains, locus YPL209C, strain IPL1, stronger effect = lower value 0.976 | S. cerevisiae deletion strains, locus YPR025C, strain CCL1, stronger effect = lower value 0.98 | S. cerevisiae deletion strains, locus YPR106W, strain ISR1, stronger effect = lower value 1 | S. cerevisiae deletion strains, locus YPR111W, strain DBF20, stronger effect = lower value 0.944 | S. cerevisiae deletion strains, strain NNK1, stronger effect = lower value 0.94 | S. cerevisiae deletion strains, strain TSCII, stronger effect = lower value 0.985
